# Measured values taken from PubChem BioAssay (NCI).
# The panel holds about 83,000 compounds, 20% with a hit somewhere; the sample as a whole holds those more often.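 Testing used 96-well plates and a 48-hour single-concentration exposure. Example: -40 means 40% of the starting cells died.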 A number with no mark means an inactive call. Activity calls are given as the source filed them.
# Test system: HL-60(TB) leukemia
# Test: NCI-60 one-dose screen, 48 h (100 = growth as untreated, 0 = no growth, -100 = all killed)
# Conditions: 10 µM unless noted
# Experimental: Growth inhibition of the HL-60(TB) human tumor cell line is measured as a screen for anti-cancer activity. Cells are grown in 96 well plates and exposed to the test compound for 48 hours. Compounds are tested at a single concentration, which is 10^-5 M for most compounds. The reported endpoint is percent growth (GI% or GIPRCNT), where numbers from 0 - 100% represent growth inhibition, and numbers from -100% - 0 represent cell death. For example, a value of 40 represents 60% growth inhibition. A value of 0 means no net growth occurred over the course of the experiment. A value of -40 indicates 40% of cells at the beginning of the experiment died by the end of the experiment. A value of -100 means all cells are dead at the end of the experiment.
# NCI-60 Human Tumor Cell Lines Screen was performed using the standard one-dose NCI protocol, which is described in more detail at https://dtp.cancer.gov/discovery_development/nci-60/default.htm.
# Compounds with GIPRCNT values below 10 were considered active. Activity score was based on GIPRCNT using the following formula: […]
# Score is 0 for GIPRCNT values of 100 or above, 50 for GIPRCNT values of 0, and 100 for GIPRCNT values of -100.
row,Compound,growth
1,CC12CCC3C(CCC4Cc5[nH]c6ccccc6c5CC43C)C1CCC2O (stereo not given),-32.9% (active)
2,C#Cc1ccc2c(c1)C(c1ccccc1)=NCC(=O)N2C,1.49% (active)
3,CCCCC1(CCC)C(=O)NC(=S)NC1=O,95.5%
4,CC1=C(CCCNS(C)(=O)=O)C2=C(C)C3(CC3)[C@@](C)(O)C(=O)C2=C1,14%
5,CCCCCCCC[N+](C)(CCCCCCCC)CCCCCCCC,32%
6,N#CC1C(C#N)C2CCC1C1C2N1c1ccccc1 (stereo not given),91.7%
7,Cc1ccc(S(=O)(=O)F)cc1C(=O)O,104%
8,N#C[S-].[Au+].c1ccc(CN2[CH-]N(Cc3ccccc3)C(c3ccccc3)=C2c2ccccc2)cc1,-44.1% (active)
9,COC(=O)[C@@H](C)C[C@H](Cc1ccccc1)NC(=O)c1csc([C@@H](C[C@H](C(C)C)N(C)C(=O)[C@@H](NC(=O)[C@H]2CCCCN2C)c2ccc(F)cc2)OC(C)=O)n1,-42.6% (active)
10,COc1cccc(/C=C/[N+](=O)[O-])c1,17.4%
11,COC(=O)[C@H](C[C@H](Cc1ccccc1)NC(=O)c1csc([C@@H](C[C@H](C(C)C)N(C)C(=O)[C@@H](NC(=O)[C@H]2CCCCN2C)C(C)C)OC(C)=O)n1)NC(=O)OCc1ccccc1,-30.3% [8.5 µM] (active)
12,C1CCC([PH+](C2CCCCC2)C2CCCCC2[PH+](C2CCCCC2)C2CCCCC2)CC1.[Au].[CH-]1CCCCC1CC1CCCC[N-]1 (stereo not given),-32.3% (active)
13,CC(=O)[C@H]1CC[C@H]2[C@@H]3CC[C@H]4C[C@H](N)CC[C@]4(C)[C@H]3CC[C@]12C,63.4%
14,Nc1c(F)cc(-c2nc3cc(F)ccc3[se]2)cc1Br,95.9%
15,C[C@]12CC[C@@H]3c4ccc(Oc5nc(N6CC6)nc(N6CC6)n5)cc4CC[C@H]3[C@@H]1CCC2=O,-35.6% (active)
16,CCCCCN(CCCCC)CC(O)c1cc(Cl)ccc1OC (stereo not given),55.4%
17,O=C(O)C(O)C(O)C1[O][Sb]([c]2ccc([N+](=O)[O-])cc2)[O]C1CO (stereo not given),92.8%
18,CNC(=O)Oc1ccc(N(C)C)cc1C(C)C,130%
19,C[C@]12CCc3nc(Nc4ccccc4F)sc3C1=CC[C@@H]1[C@@H]2CC[C@]2(C)C(=O)CC[C@@H]12,34.2%
20,Nc1cc2nc3ccccc3nc2cc1N,87.5%

row,Compound,growth
1,C[N+]12CN3CN(CN(C3)C1)C2,142%
2,C=C1C[C@](OC)([C@H](O)C(=O)N[C@@H](OC)[C@@H]2C[C@@H](O)C(C)(C)[C@@H](C[C@@H](COC)OC)O2)O[C@H](C)[C@@H]1C,-52% (active)
3,CC12CCC3C(CCC4=CC(=O)CCC43CF)C1CCC2=O (stereo not given),113%
4,O=C1NC(=O)C(=Cc2cccn2CCCCCn2c3ccccc3c(=O)c3ccccc32)C(=O)N1,92.2%
5,CCCC[C@H](NC(=O)[C@H]1CCCN1C)C(=O)N(C)[C@H](C[C@@H](OC(C)=O)c1nc(C(=O)N[C@@H](Cc2ccccc2)C[C@H](C)C(=O)OCC)cs1)C(C)C,-28.7% (active)
6,COC(=O)[C@H](Cc1ccccc1)NC(=O)c1csc([C@@H](C[C@H](C(C)C)N(C)C(=O)[C@@H](NC(=O)[C@H]2CCCN2C)C2CC2)OC(C)=O)n1,-44.9% (active)
7,CC(C)COC(C[N+](=O)[O-])C(Cl)(Cl)Cl (stereo not given),93%
8,O=[N+]([O-])CC(O)C(Cl)(Cl)Cl (stereo not given),83.7%
9,C[C@@]1(CCCCCCCCCc2ccc(O)cc2)C[C@]2(C)OC(=O)C[C@@H]2OO1,81%
10,COC(=O)C12CC(NC(=O)c3csc([C@@H](C[C@H](C(C)C)N(C)C(=O)[C@@H](NC(=O)[C@H]4CCCCN4C)C(C)C)OC(C)=O)n3)(C1)C2,-38.9% (active)
11,Fc1ccc(C2=CCNCC2)cc1,109%
12,CS(=O)(=O)CCN1CC2CCCC(C2)C1,81.4%
13,CCOC(=O)CCC(NC(=O)C(Cc1ccc(N(CCCl)CCCl)cc1)NC=O)C(=O)OCC (stereo not given),9.37% (active)
14,CC1(C)CN1P(=O)(N1CC1(C)C)N1CC1(C)C (stereo not given),90%
15,O=C([O][Hg][CH2]C1COCC([CH2][Hg][O]C(=O)c2ccccc2)O1)c1ccccc1 (stereo not given),23.1%
16,O=c1[nH]cc(N(CCCl)CCCl)c(=O)[nH]1,-9.89% (active)
17,CCOC(=O)[C@@H](C)C[C@H](Cc1ccccc1)NC(=O)c1csc([C@@H](C[C@H](C(C)C)N(C)C(=O)CNC(=O)[C@H]2CCCCN2C)OC(C)=O)n1,-32.3% (active)
18,COc1cc2c(cc1OCCCCn1c(-c3cccs3)nc3ccccc31)N=C[C@@H]1CCCN1C2=O,-18.7% (active)
19,CC(=O)c1ccc(C(=O)NCC2CCC3(CC2)OOC2(CCCCC2)OO3)cc1,19.6%
20,CN(C)CC(C(=O)Cc1ccccc1)c1ccccc1 (stereo not given),66.3%
